Compound activity deposited in PubChem by National Center for Advancing Translational Sciences (NCATS).
Rows were chosen to be rich in hits. Some 9.2% of all compounds tested hit in one or more screens of this group.
Rab9 promoter act: activators of Rab9 promoter | AID 485297 | Huh7 Rab9 promoter-luciferase reporter, luminescence, 24 h | Potency, µM (titrated, usually from 9.22 µM), for the others: at the top dose activation, negative = inhibition, usual class: activators | hit rate 2.8% among 320,000; note: % of control where 0% means no effect; nearly all actives have a fitted effect of over 60% in size
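Huh7 cells stably carrying Rab9 promoter–luciferase reporter, plated 1500 cells/well, compound added after 2 h and incubated 24 h at 37 °C; luciferase luminescence then read after 10 min with detection reagent.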
SMN2 splice enh: SMN2 splice variant enhancement | HEK293 SMN2-luciferase splicing reporter, luminescence, 30-36 h | hit rate 2.8% among 210,000 | Potency, µM (top dose mostly 46.1 µM), inactives show top-dose activity change, positive = activation, most hits filed as activators | AID 1458; note: % of control where 0% means no effect; nearly all actives have a fitted effect of over 55% in size
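HEK293 cells carry an SMN2 minigene-luciferase reporter in which exon 7 inclusion puts luciferase in frame. Cells were seeded at 2000 cells/well, attached for 10-12 hours, then exposed to compounds for 30-36 hours at 37C before ONE-Glo luminescence.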
ELG1 genotox: induces genotoxicity in HEK293T cells with luciferase-tagged ELG1; hit rate 1.3% among 330,000; Potency, µM (doses to about 46 µM), without a hit: at the top dose activity change, positive = activation, usual class: activators; HEK293T ELG1-luciferase reporter, luminescence, 16 h; AID 504466; note: % of control where 0% means no effect; nearly all actives have a fitted effect of over 60% in size
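DMSO vehicle served as control against compound-treated ELG1-luciferase HEK293T cells; exposure lasted 16 hr at 37 °C and 5% CO2, followed by ONE-Glo luminescence detection after 30 min.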
NPC1 prom act: activators of NPC1 promoter; Huh7 NPC1 promoter luciferase reporter, 24 h; Potency, µM (highest dose often 9.22 µM), for inactives: top-dose activation, usual class: activators; hit rate 2.4% among 320,000; note: % of control where 0% means no effect; nearly all actives have a fitted effect of over 60% in size
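Compounds in DMSO were transferred onto Huh7 NPC1-luciferase reporter cells pre-incubated 2 h; after 24 h at 37 °C, Amplite reagent was dispensed and luminescence recorded 10 min later.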
FLuc counter: inhibits or activates purified firefly luciferase, miR-21 counter-screen | P08659 | purified FLuc, Km substrates, luminescence inhibition | Potency, µM (top dose mostly 57.5 µM), for inactives: at the top dose activity change, negative = inhibition, most hits filed as inhibitors | hit rate 6.9% among 360,000;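 note: plate controls were vehicle for no effect and reference inhibitor for full effect; nearly all actives have a fitted effect of over 55% in size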
Target sequence (P08659 whole entry, looked up): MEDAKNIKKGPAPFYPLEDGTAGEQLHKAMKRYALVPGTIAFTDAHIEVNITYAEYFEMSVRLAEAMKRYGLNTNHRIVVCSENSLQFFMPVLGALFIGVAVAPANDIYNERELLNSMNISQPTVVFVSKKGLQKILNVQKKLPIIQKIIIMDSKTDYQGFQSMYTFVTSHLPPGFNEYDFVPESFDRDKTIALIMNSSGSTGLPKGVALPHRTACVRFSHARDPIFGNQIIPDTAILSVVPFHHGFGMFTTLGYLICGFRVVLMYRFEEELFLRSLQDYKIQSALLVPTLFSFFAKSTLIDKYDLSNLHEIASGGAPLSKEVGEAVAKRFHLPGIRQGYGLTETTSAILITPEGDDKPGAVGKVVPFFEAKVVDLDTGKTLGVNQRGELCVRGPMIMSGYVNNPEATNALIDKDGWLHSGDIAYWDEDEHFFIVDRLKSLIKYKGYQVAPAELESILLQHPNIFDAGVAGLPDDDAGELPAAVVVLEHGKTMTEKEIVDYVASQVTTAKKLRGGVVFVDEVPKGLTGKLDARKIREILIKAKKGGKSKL
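Purified P. pyralis luciferase, 10 nM final, with Km-level 10 uM D-luciferin and 10 uM ATP in 50 mM Tris acetate pH 7.5, 10 mM Mg acetate, 0.01% Tween-20, 0.05% BSA; 6-point qHTS titration about 60 µM downward; luminescence read.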
ELG1 DNA repair: blocks ELG1-dependent DNA repair in HEK293T cells; HEK293T ELG1-luciferase reporter, luminescence, 16 h; DNA damage induced by 5-fluorouridine; Potency, µM (highest dose often 46.1 µM), without a hit: at the top dose activity change, negative = inhibition, hits mostly inhibitors; AID 504467; hit rate 2.3% among 330,000; note: % is set by controls: 0 for no effect and ±100 for the full control effect; nearly all actives have a fitted effect of over 55% in size
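Luminescence from the luciferase reporter, measured 30 min after ONE-Glo reagent at room temperature, was the read-out. Beforehand, 2,000 cells per well were exposed for 16 hr at 37 °C to 5-fluorouridine together with compound or vehicle.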
Starred values were filed as active, the others as inactive; u = inconclusive; x = not tested or not shown; [ ] = remark or other dose. Calls come from the whole dose curve; as a rule, active = well fitted curve in the direction sought with a large enough effect; inconclusive = small, poorly fitted or top-dose-only effect, or another doubt; inactive = no such curve, though single readings can be large; an effect the other way counts as inactive or inconclusive. Potency is the fitted concentration of half-maximal effect.

SMILES	Rab9 promoter act	SMN2 splice enh	ELG1 genotox	NPC1 prom act	FLuc counter	ELG1 DNA repair
COc1ccc(-c2cc(C(=O)Nc3c(C)n(C)n(-c4ccccc4)c3=O)c3ccccc3n2)cc1OC	1%	x	-6%	-1%	21µM*	7.3µM*
COc1cccc(Cn2cccc(NC(=O)NCc3ccccc3)c2=O)c1	0%	x	0%	0%	21µM*	5%
COc1ccc(-c2cn3cc(C(=O)NN)ccc3n2)cc1	0.32µM*	x	u	u	7.6µM*	u
CCOc1ccc(NC(=O)CN(C)C(=O)c2ccccc2OCc2cccc(C)c2)cc1OCC	1%	x	-1%	-9%	10%	10µM*
C=CCOn1c(C)c(C(C)=O)c2c3nonc3ccc21	-6%	-36%	-10%	0%	-3%	10µM*
CCCCn1cnc2c([nH]c3ccccc32)c1=O	2%	0%	4%	16%	u	u
CN(c1ccccc1C(=O)Nc1ccc2c(c1)OCCO2)S(C)(=O)=O	10%	-9%	1%	-1%	2%	4%
Cc1c(/C=N\NC(=O)c2ccc(F)cc2)cnn1C	-2%	-7%	-1%	-3%	-19%	u
COC(CNC(=O)c1cccnc1)OC	-3%	x	0%	-6%	0%	-1%
Cc1nn(C(C)C(=O)N/N=C/c2ccc(N(C)C)cc2)c(C)c1[N+](=O)[O-] (configuration not stated)	-6%	x	1%	-2%	-2%	10%
O=C1CCCC(=O)C1C(=O)C1CCN(S(=O)(=O)c2ccccc2)CC1	6%	26%	1%	0%	-9%	13%
C[C@@]12CCC(=O)C=C1CC[C@H]1C2[C@@H](O)C[C@]2(C)[C@@H]1CC[C@@]2(O)C(=O)CO (some centres not stated)	x	11%[9.22 µM]	x	x	x	x
CC(=O)Nc1ccc(NS(=O)(=O)c2c(C)nc3sccn3c2=O)cc1	x	x	x	x	0%	x
Cc1c(CC(=O)N[C@@H](CCCNC(N)=O)C(=O)O)c(=O)oc2cc3oc4c(c3cc12)CCCC4	-7%	x	0%	-1%	17µM*	18%
Cc1ccc(NC(=O)Nc2ccc(F)cc2)cc1Cl	u	u	12%	u	2.7µM*	u
Cc1ccc(C)c(-c2csc(Nc3ncccn3)n2)c1	8%[1.84 µM]	x	7%	15%	-1%	u
Nc1cc(N)nc(SCC(=O)N2CCc3ccccc32)n1	u	u	13%	u	u	u
CC(C)(C)NC[C@H](O)COc1cccc2c1CCC(=O)N2	x	-4%[20.6 µM]	x	x	x	x
Nc1c(C(=O)Nc2cccc(C(=O)O)c2)sc2nc3c(cc12)CCCC3	1.3µM*	x	u	u	0.067µM*	u
O=C(N/N=C/c1ccc(Br)s1)c1cccnc1	0%	-2%	-1%	-1%	-17%	6%
COc1ccc(N2CCN(S(=O)(=O)CC34CCC(CC3=O)C4(C)C)CC2)cc1 (configuration not stated)	5%	x	-5%	10%	-3%	-30%
CCN1CCN(C(c2ccccc2Cl)c2c(O)cc(C)n(Cc3ccco3)c2=O)CC1 (configuration not stated)	x	x	x	x	-16%	x
COc1ccc(/C=N/Nc2ccc(C(=O)O)cc2)c(OC)c1OC	3.2µM*	x	16%	2.8µM*	15µM*	u
COc1ccc(Cl)cc1NC(=O)CN(C)C(=O)c1ccc(-n2nc(C)cc2C)cc1	-4%	x	-5%	-2%	6%	u
O=C(NCC1CCCN(C(=O)Cc2ccccc2Cl)C1)c1ccc(F)cc1 (configuration not stated)	8%	x	-2%	1%	-6%	-11%
SMILES	Rab9 promoter act	SMN2 splice enh	ELG1 genotox	NPC1 prom act	FLuc counter	ELG1 DNA repair
CCCc1cc2c(=O)c(-c3ccc4c(c3)OCCO4)coc2cc1OS(C)(=O)=O	3.2µM*	u	0%	u	5.4µM*	u
Cc1cccn2c(=O)c3cc(C(=O)NCc4ccco4)c(=N)n(CCc4ccccc4)c3nc12	0%	x	4%	1%	-6%	0%
CCCCc1cc(=O)oc2cc(C)cc(OCC(=O)N3CCC(C(=O)O)(c4ccccc4)CC3)c12	-3%	x	4%	1%	1%	11%
Cn1c(SCC(=O)Nc2nnc(-c3ccccc3)o2)nnc1C1CC1	0%	x	1%	1%	13µM*	19%
CCNC(=O)COC(=O)c1cc(C)nc2ccccc12	-5%	3%	0%	-7%	0%	1%
CCOc1cc(C(=O)Nc2cc3c(cc2N2CCOCC2)n(C)c(=O)n3C)cc(OCC)c1OCC	1%	7%	9%	-3%	5%	17%
O=C(/C=C/c1ccccc1)N1CCN(C(=O)c2ccco2)CC1	3%	u	-1%	-3%	-10%	18%
Cc1ccc(COc2ccc(/C=N/O)cc2)cc1	1.3µM*	10µM*	u	u	5.4µM*	u
Cc1c(NC(=O)/C(C#N)=C/c2ccc(-c3ccc(Cl)cc3)o2)c(=O)n(-c2ccccc2)n1C	-1%	-35%	-9%	-6%	u	16µM*
O=C(N/N=C/c1cccc(C(F)(F)F)c1)c1ccccc1O	15%	-9%	3%	18%	6.7µM*	20%
C/C=C\C=C\C(=O)N1CC2(CC(c3cccc(NC(=O)COc4ccc(Cl)cc4)c3)=NO2)C[C@H]1C(N)=O (some centres not stated)	-3%	x	-4%	-2%	9.5µM*	u
Cc1cccc2c1OCC/C2=N\NC(=O)COc1ccccc1	u	9%	u	u	19µM*	u
O=C(O)c1cc(NN=C2CCN(Cc3ccccc3)CC2)ccc1Cl	2.8µM*	x	u	4µM*	u	u
COc1ccc(N(CC(=O)Nc2cccc(N(C)S(C)(=O)=O)c2)S(=O)(=O)c2ccccc2)cc1Cl	0%	x	-11%	-2%	-5%	8.2µM*
Cc1ccccc1C(=O)NNC(=O)CSc1nnc(-c2ccncc2)n1-c1ccccc1	-1%	0%	-1%	-1%	-2%	-4%
Cc1ccc(CNC(=O)CSc2cc(C)[nH]c(=O)n2)cc1	x	x	x	x	-13%	x
O=C(Nc1ccc(N2CCCCC2)cc1)c1ccc(F)cc1F	0.35µM*	x	u	0.32µM*	1.3µM*	u
COc1ccc(C(=O)Nc2ccc(-c3ccc(C)o3)cc2)cc1S(=O)(=O)N1CCOCC1	-16%	x	-34%	-10%	u	15µM*
Cc1cccc(-c2cc(NC(=O)C(C)(C)C)n(-c3ccccc3)n2)c1	x	x	x	x	21µM*	x
